SMILES strings stand for the structures.

The subject of the experiment is thyroid hormone receptor (endogenous TRα and TRβ). Further details: species or system GH3-TRE-Luc (rat pituitary); GH3-TRE-Luc luciferase reporter, antagonist mode against 1 nM T3, loss of signal, qHTS. Conditions: read-out: Average AC50 (uM) GH3-TRE-Antag, antagonist mode, 1 nM T3, no GH3 cytotoxicity hit.
Regarding `CC(C)CC(=O)C1C(=O)c2ccccc2C1=O` [2-Isovaleryl-1,3-indanedione], the concentration at half-maximal activity (AC50) – broadly, the concentration giving half of the maximal activity seen – came to 77.1 µM.

As for `COC(=O)c1cc(Oc2ccc(Cl)cc2Cl)ccc1[N+](=O)[O-]` [Bifenox], the concentration at half-maximal activity (AC50) came out at 74 µM.

`Oc1ccc2c(c1)OCO2` [Sesamol]: the AC50 was over 90 µM.

The values above are taken from publication PMC6792352, “Limited Chemical Structural Diversity Found to Modulate Thyroid Hormone Receptor in the Tox21 Chemical Library” (Environmental Health Perspectives, 2019).
